High-throughput results from PubChem.
An excerpt weighted towards active compounds, which were near 1.4% of everything screened.
LDHA inh: qHTS assay for inhibitors of human lactate dehydrogenase; L-lactate dehydrogenase A chain (Homo sapiens), P00338; purified LDHA, NADH/diaphorase-resazurin fluorescence; active compounds read low; activity change, % (values are at about 110 or 230 µM); 480,000 compounds, 0.15% hits; AID 1347041, 2019; in the data active = activity change below about -30%; inconclusive = mostly about -25% to -30%;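 note: plate controls were DMSO wells for no effect and wells without enzyme for full effect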
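Human LDH5 at 2 nM final in Tris HCl pH 7.4 with 0.06 mM NADH and 0.2 mM pyruvate, reacted 5 minutes at room temperature. Remaining NADH coupled via diaphorase/resazurin; resorufin fluorescence read at 0 and 20 minutes, normalized to enzyme-free and DMSO wells.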
IDH1 R132H inh: qHTS for Inhibitors of mutant isocitrate dehydrogenase 1 (IDH1): qHTS | Isocitrate dehydrogenase [NADP] cytoplasmic (Homo sapiens), O75874 | IDH1-R132H enzyme, NADPH consumption, diaphorase/resazurin fluorescence | Potency, µM (doses to about 76.6 µM), without a hit: at the highest dose activity change, negative = inhibition, actives largely listed as inhibitors | 390,000 compounds, 0.093% hits | AID 602179, 2012; note: potency is the fitted concentration of half-maximal effect; % is set by controls: 0 for no effect and ±100 for the full control effect; nearly all actives have a fitted effect of over 65% in size
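IDH1-R132H (0.5 ug/mL) preincubated 30 min with compound, then NADPH (0.016 mM) and alpha-KG (2 mM) added; 80 min at RT, pH 7.5. Remaining NADPH coupled via diaphorase/resazurin to fluorescence (540/590 nm); concentration-response curves normalized to no-enzyme control.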
PKM2 act: qHTS Assay for Activators of Human Muscle isoform 2 Pyruvate Kinase; purified PKM2, Kinase-Glo ATP luminescence, activation; response scale: 0% is enzyme alone, no compound; Potency, µM (highest dose often 57.5 µM), inactives show at the top dose activation, most hits filed as activators; 260,000 compounds, 0.34% hits; AID 1631, 2009; note: potency is the fitted concentration of half-maximal effect; % is set by controls: 0 for no effect and ±100 for the full control effect; nearly all actives have a fitted effect of over 55% in size
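Purified hPK-M2 (>95% pure) converted ADP (0.1 mM final) to ATP with 0.5 mM PEP in 50 mM imidazole pH7.2, KCl, MgCl2, Tween 20, BSA; 1 h at room temperature. ATP detected by Kinase-Glo luminescence.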
TrxR1 inh-1: qHTS Assay for Inhibitors of Mammalian Selenoprotein Thioredoxin Reductase 1 (TrxR1): qHTS; Thioredoxin reductase 1, cytoplasmic (Rattus norvegicus), O89049; recombinant rTrxR1, NADPH fluorescence consumption, selenite substrate; Potency, µM (series often up to 114 µM), for inactives: top-dose activity change, negative = inhibition, usual class: inhibitors; 390,000 compounds, 1% hits; note: potency is the fitted concentration of half-maximal effect; % is set by controls: 0 for no effect and ±100 for the full control effect; nearly all actives have a fitted effect of over 65% in size
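Rat TrxR1 (90 nM in the dispensed reagent) was pre-reduced with 400 uM NADPH for 5 min at room temperature, then incubated with compound for 15 min. After 400 uM selenite was added, NADPH fluorescence (Ex 340/Em 450 nm) was followed for 8 min.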
GLS inh: qHTS for Inhibitors of Glutaminase (GLS). GLS enzymatic activity, qHTS titration. Potency, µM (titrated, usually from 45.5 µM), for inactives: top-dose activity change, negative = inhibition, usual class: inhibitors. Glutaminase kidney isoform, mitochondrial (Homo sapiens), O94925. 410,000 compounds, 0.21% hits; note: potency is the fitted concentration of half-maximal effect; % is set by controls: 0 for no effect and ±100 for the full control effect
Target sequence (O94925 whole entry, looked up, canonical isoform): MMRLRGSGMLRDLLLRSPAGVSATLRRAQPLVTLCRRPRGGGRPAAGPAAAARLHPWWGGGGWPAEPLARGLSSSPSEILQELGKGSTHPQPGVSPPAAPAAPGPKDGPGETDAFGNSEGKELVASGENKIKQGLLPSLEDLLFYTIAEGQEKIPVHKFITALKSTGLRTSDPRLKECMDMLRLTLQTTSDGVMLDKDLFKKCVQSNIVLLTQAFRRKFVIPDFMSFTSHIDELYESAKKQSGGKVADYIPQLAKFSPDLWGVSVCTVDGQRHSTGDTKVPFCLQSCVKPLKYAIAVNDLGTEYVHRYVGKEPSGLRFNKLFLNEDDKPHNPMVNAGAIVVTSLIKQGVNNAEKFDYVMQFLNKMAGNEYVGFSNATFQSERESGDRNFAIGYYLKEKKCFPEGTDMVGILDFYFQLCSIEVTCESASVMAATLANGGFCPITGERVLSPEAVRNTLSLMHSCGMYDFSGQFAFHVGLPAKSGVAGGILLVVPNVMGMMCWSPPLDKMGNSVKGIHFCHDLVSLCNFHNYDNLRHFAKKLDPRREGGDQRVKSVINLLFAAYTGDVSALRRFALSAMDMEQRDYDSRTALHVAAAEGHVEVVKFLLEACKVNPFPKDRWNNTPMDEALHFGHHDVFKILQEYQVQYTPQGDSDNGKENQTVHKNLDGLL
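Enzyme dispensed in phosphate buffer (45 mM, pH 8.2, 0.02% Tween-20), compounds pinned in, then 1 mM L-glutamine solution and the glutamate oxidase–HRP–Amplex Red mix added; fluorescence read immediately and again after 30 min at room temperature.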
TrxR1 substrate: qHTS Assay for Substrates of Mammalian Selenoprotein Thioredoxin Reductase 1 (TrxR1): qHTS. Potency, µM (top dose mostly 114 µM), for the others: top-dose activity change, negative = substrate turnover. purified TrxR1 substrate turnover, NADPH consumption readout. Thioredoxin reductase 1, cytoplasmic (Rattus norvegicus), O89049. AID 588456, 2011. 390,000 compounds, 0.01% hits; note: potency is the fitted concentration of half-maximal effect; % is set by controls: 0 for no effect and ±100 for the full control effect; nearly all actives have a fitted effect of over 50% in size
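Rat TrxR1, dispensed at 90 nM, was prereduced with 400 uM NADPH (final) for 5 min at ~22 deg C, then incubated with compound 15 min before 400 uM selenite. A first-read NADPH fluorescence drop versus no-compound background flagged substrates.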
TRb-SRC2 inh: Protein Interaction Secondary Assay for Inhibitors of the Interaction of Thyroid Hormone Receptor and Steroid Receptor Coregulator 2, Alpha Screen. shares compounds with TrxR1 inh-1. AlphaScreen TRb LBD-SRC2 peptide binding, luminescence. Potency, µM. 30 compounds, 50% hits. AID 2444, 2010; calls by dose curve
HepG2 tox: Cell Viability Secondary Assay for Inhibitors of the Interaction of Thyroid Hormone Receptor and Steroid Receptor Coregulator 2; shares compounds with TrxR1 inh-1; HepG2 viability, ATP luminescence (CellTiter-Glo), 72 h; Potency, µM; 40 compounds, 50% hits; AID 2447, 2010; calls by dose curve
AR SRC2 FP: Androgen Receptor Selectivity Assay for Inhibitors of the Interaction of Thyroid Hormone Receptor and Steroid Receptor Coregulator 2; shares compounds with TrxR1 inh-1; AR-LBD Tx-SRC2-3 fluorescence polarization, 3 h; calls only; 25 tested, under 10 active; AID 2448, 2010; call rule not given here
PPARg DRIP2 FP: PPAR gamma Selectivity Assay For Inhibitors of the Interaction of Thyroid Hormone Receptor and Steroid Receptor Coregulator 2; shares compounds with TrxR1 inh-1; PPARg LBD / Texas Red DRIP-2 peptide, fluorescence polarization, 3 h; Potency, µM; 25 tested, under 10 active; AID 2449, 2010; calls by dose curve
VDR SRC2 FP: Vitamin D Receptor Selectivity Assay for Inhibitors of the Interaction of Thyroid Hormone Receptor and Steroid Receptor Coregulator 2 | shares compounds with TrxR1 inh-1 | VDR LBD/SRC2-3 peptide, fluorescence polarization, 3 h | Potency, µM | 25 tested, under 10 active | AID 2455, 2010; calls by dose curve
TRb-SRC2 FP Fluo: Secondary Confirmation Assay for Inhibitors of the Interaction of Thyroid Hormone Receptor and Steroid Receptor Coregulator 2, Fluorescein Fluoroprobe; shares compounds with TrxR1 inh-1; TRb LBD / fluorescein-SRC2 peptide, fluorescence polarization; Potency, µM; 20 tested, under 10 active; call rule not given here
GR inh: qHTS Assay for Inhibitors of Mammalian Selenoprotein Thioredoxin Reductase 1 (TrxR1): Counterassay in Glutathione Reductase (GR); AID 652020, 2013; purified GR, DTNB reduction absorbance 405 nm kinetic; shares compounds with TrxR1 inh-1; activity change, negative = inhibition, % at 57.1 µM; 55 tested, under 10 active
TrxR1 inh-2: qHTS Assay for Inhibitors of Mammalian Selenoprotein Thioredoxin Reductase 1 (TrxR1): Hit Validation in Primary Screen | recombinant TrxR1, NADPH fluorescence consumption, selenite substrate | Potency, µM, usual class: inhibitors | 55 compounds, 50% hits | shares compounds with TrxR1 inh-1
TrxR1 insulin MOA: qHTS Assay for Inhibitors of Mammalian Selenoprotein Thioredoxin Reductase 1 (TrxR1): Insulin MOA Assay. TrxR1 Trx-coupled insulin reduction, NADPH absorbance 340 nm. shares compounds with TrxR1 inh-1. 55 compounds, 20% hits. Potency, µM;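 active = compounds with a measured potency under 100 micromolar; inconclusive = filed, but no rule given; inactive = potency at or above that, or unmeasurable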
TrxR1 inh-3: qHTS Assay for Inhibitors of Mammalian Selenoprotein Thioredoxin Reductase 1 (TrxR1): DTNB Assay; shares compounds with TrxR1 inh-1; purified TrxR1, DTNB reduction, A412; 55 compounds, 90% hits; Potency, µM;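 active = a half-inhibiting concentration could be measured and was below 100 µM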
* hit, by the source's call; i = inactive; ? = inconclusive; · = no result shown; ! = not active in a repeat; [ ] = dose if it differs, or a comment. Unless noted, calls come from the whole dose curve; as a rule, active = well fitted curve in the direction sought with a large enough effect; inconclusive = small, poorly fitted or top-dose-only effect, or another doubt; inactive = no such curve, though single readings can be large; an effect the other way counts as inactive or inconclusive.

SMILES	LDHA inh	IDH1 R132H inh	PKM2 act	TrxR1 inh-1	GLS inh	TrxR1 substrate	others
CCONC(=O)c1ccc2c(c1)NC(=O)CS2	3	·	·	·	·	·
Cc1nc2cc(NC(=O)c3cccc(Cl)c3Cl)ccc2o1	9	·	·	·	·	·
CS(=O)(=O)c1ccc(C(=O)OC(C(=O)NC2C3CC4CC(C3)CC2C4)c2ccccc2)cc1[N+](=O)[O-] (stereo not given)	·	·	·	·	·	·	HepG2 tox=10µM*
CS(=O)(=O)c1ccc(C(=O)OCC(=O)N2CC(=O)Nc3ccccc32)cc1[N+](=O)[O-]	0	·	·	2.8µM*	·	0%	TRb-SRC2 inh=10µM*;HepG2 tox=16µM*;AR SRC2 FP=i;PPARg DRIP2 FP=15µM*;VDR SRC2 FP=64µM*;TRb-SRC2 FP Fluo=2.8µM*
Cc1ccc2c(COC(=O)c3ccc(C)s3)cc(=O)oc2c1	-12	·	·	·	·	·
